The source of these data is PubChem BioAssay (NCATS).

A short description of test [1]: qHTS of pediatric cancer cell lines to identify multiple opportunities for drug repurposing: Primary screen for Rh41 cells (AID 1347108).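 Further: series mostly up to about 46 µM; luminescence drop marks cytotoxic hits; nearly all actives have a fitted effect of over 70% in size.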 The gist of the method:
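ATP-based luminescence (CellTiter-Glo) quantifies viability after a 48-hour exposure. Compounds are dosed across 8 or 11 final concentrations; DMSO and 2.3 µM bortezomib serve as controls.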

A short description of test [2]: qHTS of pediatric cancer cell lines to identify multiple opportunities for drug repurposing: Confirmatory screen for NB1643 cells (AID 1347109). Further: nearly all actives have a fitted effect of over 45% in size. Further: potency means the concentration at half of the fitted maximal effect. The gist of the method:
(§1)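 Viability after 48 h compound treatment at 37C, 500-1,000 cells/well, read as ATP luminescence with CellTiter-Glo. Primary screens used 11-point (MIPE, 0.78 nM-46 µM) or 8-point (NPC, 0.59 nM-46 µM) final concentrations; follow-up screens used 11-point dilutions.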

A short description of test [3]: qHTS of pediatric cancer cell lines to identify multiple opportunities for drug repurposing: Confirmatory screen for A673 cells (AID 1347110). Further: nearly all actives have a fitted effect of over 65% in size. Further: potency means the concentration at half of the fitted maximal effect. The gist of the method: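 Forty-eight-hour viability assay. Follow-up compounds ran at 11-point dilutions; positive control bortezomib at 2.3 uM final, neutral control DMSO.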
In general terms: qHTS replaces the single test concentration by a dilution series.

Test [4] can be described thus: qHTS of pediatric cancer cell lines to identify multiple opportunities for drug repurposing: Confirmatory screen for BT-12 cells (AID 1347112). Further: nearly all actives have a fitted effect of over 55% in size. The text has this: (§2) Drug repurposing or repositioning has been offered as a strategy for drug development in oncology programs. This approach has special potential for childhood cancers and other rare or orphan diseases, where the expected return on new drug development has been a disincentive to pharmaceuticals.
(§3) In this project we exploit the poly-pharmacology of drugs to discover new indications via phenotypic screening of a panel of 19 well-characterized cell lines derived from solid tumors seen in children and adolescents. The goal is to identify approved drugs with previously unrecognized anticancer properties that has the potential to reveal new mechanisms and biological processes involved in carcinogenesis or drug resistance. We employed a titration-based paradigm (quantitative high-throughput screening or qHTS), where all compounds were tested at multiple concentrations for their effect on cell viability. Concentration-response curves (CRCs) were derived directly from the primary screen, and both potency and efficacy values were used to identify compounds with robust bioactivity profiles. We screened the NIH Chemical Genomics Center (NCGC) Pharmaceutical Collection (NPC) and Mechanism Interrogation Plate (MIPE) small molecule collections of approved and investigational compounds against these cell lines; and measured metabolically active cells after 48 hours of compound treatment as a proxy for cell viability.
(§4) Assay Submitter: Nathalia J. Martinez, National Center for Advancing Translational Sciences, National Institutes of Health, Rockville, MD, USA; email: natalia.martinez@nih.gov
[1] Shen, M et al. Quantitative high-throughput phenotypic screening of pediatric cancer cell lines identifies multiple opportunities for drug repurposing. Oncotarget 2017 Dec 19;9(4):4758-4772. PMID 29435139. […]
Cells were assayed in growth media at a density of 500-1,000 cells/well. […] After a 15 min incubation at room temperature, samples were analyzed for luminescence intensity using a ViewLux High-throughput CCD imager equipped with clear filters.

A short description of test [5]: qHTS of pediatric cancer cell lines to identify multiple opportunities for drug repurposing: Confirmatory screen for DAOY cells (AID 1347114). Further: nearly all actives have a fitted effect of over 65% in size. The essentials:
(§5)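 Viability measured as metabolically active cells via CellTiter-Glo luminescence following 48 hours of compound exposure, 11-point dilutions in confirmatory testing. 500-1,000 cells/well plated 5 hours before dosing; controls were DMSO and 2.3 µM bortezomib.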

Test [6] can be described thus: qHTS of pediatric cancer cell lines to identify multiple opportunities for drug repurposing: Confirmatory screen for NB-EBc1 cells (AID 1347115). Further: nearly all actives have a fitted effect of over 45% in size. The essentials: as §1
A short description of test [7]: qHTS of pediatric cancer cell lines to identify multiple opportunities for drug repurposing: Confirmatory screen for BT-37 cells (AID 1347117). Further: nearly all actives have a fitted effect of over 55% in size. Further: potency means the concentration at half of the fitted maximal effect.
Description: as §2, §3, §4
[1] Shen, M et al. Quantitative high-throughput phenotypic screening of pediatric cancer cell lines identifies multiple opportunities for drug repurposing. Oncotarget 2017 Dec 19;9(4):4758-4772. PMID 29435139.
The cells were obtained from University of North Carolina (UNC), Pediatric Preclinical Testing Program (PPT), and Coriell Institute (CI).
qHTS cell viability assay:
Cells were assayed in growth media at a density of 500-1,000 cells/well. Five microliters of cells were dispensed into 1,536-well, white, solid-bottom, TC-treated plates (Greiner Bio One) using a multidrop dispenser and incubated at 37 degrees C, 5% CO2, under a humidified atmosphere for 5 hours. Twenty-three nanoliters of compounds and controls (neutral control DMSO or positive control bortezomib at final concentration of 2.3 µM) were subsequently transferred by Kalypsys pintool. […] After a 15 min incubation at room temperature, samples were analyzed for luminescence intensity using a ViewLux High-throughput CCD imager equipped with clear filters.

A short description of test [8]: qHTS of pediatric cancer cell lines to identify multiple opportunities for drug repurposing: Confirmatory screen for SK-N-MC cells (AID 1347111).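 Further: potency means the concentration at half of the fitted maximal effect; cells exposed to compound for 48 h before the readout; nearly all actives have a fitted effect of over 70% in size.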 To be noted: SK-N-MC cell viability. The essentials:
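SK-N-MC cells at 500-1,000 cells/well in growth media were pre-incubated 5 h, then exposed to compounds at 11-point dilutions for 48 h at 37 degrees C, 5% CO2. Viability was read as CellTiter-Glo luminescence.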

The nature of test [9]: qHTS of pediatric cancer cell lines to identify multiple opportunities for drug repurposing: Confirmatory screen for LAN-5 cells (AID 1347113). Further: nearly all actives have a fitted effect of over 65% in size. Further: potency means the concentration at half of the fitted maximal effect. The gist of the method: as §1
Test [10] can be described thus: qHTS of pediatric cancer cell lines to identify multiple opportunities for drug repurposing: Confirmatory screen for SJ-GBM2 cells (AID 1347116). Further: nearly all actives have a fitted effect of over 60% in size. The essentials:
as §5

Records with an inconclusive call do not appear. Where a call stands in place of a potency, no number is given. Unmarked numbers belong to inactive results. Calls of active or inactive are those of the source. The call rests on the fitted dose curve; in most records, active means well fitted curve in the direction sought with a large enough effect; inconclusive means small, poorly fitted or top-dose-only effect, or another doubt; inactive means no such curve, though single readings can be large; an effect the other way counts as inactive or inconclusive. Where a SMILES comes first, the peptide text is derived from it. Bridges are numbered along the chain shown (N, C = ends). [ ]: non-standard residue; d: D form. hArg = N=C(N)NCCCC[C@H](N)C(=O)O; Mpa = O=C(O)CCS

For the compound `CC1(c2ccccc2)OC(C(=O)O)=CC1=O` (stereo not given), the result in test [1] was inactive.
Turning to `Cn1cc(C(=O)[C@@H]2CCc3nc[nH]c3C2)c2ccccc21`, the compound was classed as inactive in test [1].
On the same count and under the same terms, the value for `CC(C)NC[C@@H](O)COc1ccc(CC(N)=O)cc1` was “inactive”.
On to `COc1ccc(-c2cc(=O)c3c(O)cc(O[C@@H]4O[C@H](CO[C@@H]5O[C@@H](C)[C@H](O)[C@@H](O)[C@H]5O)[C@@H](O)[C@H](O)[C@H]4O)cc3o2)cc1O`, for which, in test [1], the compound was called inactive.
The same measure, in the same setting: the value for `Cn1c([N+](=O)[O-])cnc1COC(N)=O` was “inactive”; that for `NS(=O)(=O)c1cc(C2(O)NC(=O)c3ccccc32)ccc1Cl` (stereo not given) was “inactive”.
Regarding `CN1CC(=O)NC1=N`, the compound was called inactive in test [1].
In the case of `COc1cc(C(=O)NCCCCCC(=O)O)cc(OC)c1OC`, the compound was called inactive in [1], in test [4], in test [5] and in test [6]. In addition, the Potency entry in test [2], in test [3] and in [7] was “inactive” in each case.
For the compound `CC(C)=CCC[C@@](C)(O)[C@H]1CC=C(C)CC1`, in test [1], the result was inactive.
Still for that read-out and setting: as for `C[C@]1(Cn2ccnn2)[C@H](C(=O)O)N2C(=O)C[C@H]2S1(=O)=O`, the entry is “inactive”.
On to `O=C(O)Cc1ccc(CCNS(=O)(=O)c2ccc(Cl)cc2)cc1`, for which, in [1], the compound was called inactive.
On to `O=C(O)c1ccc(OCCCOc2ccc(C(=O)O)cc2)cc1`, for which the outcome in test [1] was inactive.
Regarding `CCN(CC)C(=O)c1cccc(C)c1`, the compound was classed as inactive in test [1].
With `COc1ccc2cc(CCC(C)=O)ccc2c1`, the outcome in test [1] was inactive.
Turning to `NNc1nnc(NN)c2ccccc12`, the result in [1] was inactive.
Regarding `Cc1cc(C)nc(NS(=O)(=O)c2ccc(N)cc2)n1`, the compound was classed as inactive in [1].
On the same count and under the same terms, as for `CN(C/C=C/C#CC(C)(C)C)Cc1cccc2ccccc12`, the entry is “inactive”; as for `C[N+](C)(C)CC(O)CC(=O)[O-]` (stereo not given), “inactive”.
Regarding `N[C@@H](Cc1ccc(O)cc1)C(=O)O`, the activity change, negative = cytotoxic in [1] was 24.2% [at 9.22 µM].
With `CCCNC(C)(C)COC(=O)c1ccccc1`, the outcome in test [1] was inactive.
For `O=C(O)Cn1c(C(=O)Nc2nc(-c3ccccc3Cl)cs2)cc2ccccc21`, in test [1], the compound was classed as inactive.
Turning to `C=CCNC(N)=S`, the compound was called inactive in test [1].
Take `CC(=O)[C@@]1(O)CC[C@H]2[C@@H]3C[C@H](C)C4=CC(=O)C=C[C@]4(C)[C@@]3(F)[C@@H](O)C[C@@]21C`: the call in [1], in test [4], in test [5], in test [6] and in [10] was inactive. For the same compound, the Potency entry in test [2], in test [3], in test [9] and in test [7] was “inactive” in each case. Also, the Potency in [8] is 23.3 µM (active).
As for `C/C=C1\[C@H]2C=C(C)C[C@]1(N)c1ccc(=O)[nH]c1C2`, the result in test [1] was inactive.
Same read-out and setting: the value for `O=C(O)/C=C/c1ccc(Cn2ccnc2)cc1` was “inactive”.
In the case of `O=C(Cn1ccnc1[N+](=O)[O-])NCc1ccccc1`, the call in test [1], in test [4], in test [5] and in test [6] was inactive. In addition, the Potency result in test [2], in test [9] and in [7] was “inactive” in each case. Besides, the Potency in [3] was 1.17 µM (active); in test [8], 2.93 µM (active).
With `CC(=O)OCC(=O)[C@@]1(O)CC[C@H]2[C@@H]3CCC4=CC(=O)C=C[C@]4(C)[C@@]3(F)[C@@H](O)C[C@@]21C`, the result in test [1] and in test [5] was inactive. Besides, the Potency was 10.4 µM (active) in test [2], 16.5 µM (active) in test [8], 14.7 µM (active) in test [9] and 16.5 µM (active) in test [7].
`OCc1ccc(Cl)cc1Cl`: the compound was classed as inactive in test [1].
For `NC(=O)NC1NC(=O)NC1=O` (stereo not given), the call in [1] was inactive.
Same read-out and setting: as for `O=C1C(c2[nH]c3ccccc3c2O)=Nc2ccccc21`, the entry is “inactive”.
The same measure, in the same setting: the value for `Cc1ccc(C(C)C)c(O)c1` was “inactive”; that for `O=c1[nH]cnc2nc[nH]c12` was “inactive”; that for `CO[C@@]1(NC(=O)C(C(=O)O)c2ccc(O)cc2)C(=O)N2C(C(=O)O)=C(CSc3nnnn3C)CO[C@@H]21` (stereo not given in full) was “inactive”.
Same read-out and setting: as for `CC(C)=CCC/C(C)=C/CO`, the entry is “inactive”; as for `COCC(=O)Nc1c(I)c(C(=O)NCC(O)CO)c(I)c(C(=O)N(C)CC(O)CO)c1I` (stereo not given), “inactive”; as for `NC(=O)[C@@H]1CSSCCC(=O)N[C@@H](CCCCN=C(N)N)C(=O)NCC(=O)N[C@@H](CC(=O)O)C(=O)N[C@@H](Cc2c[nH]c3ccccc23)C(=O)N2CCC[C@H]2C(=O)N1` ([Mpa][hArg]GDWPC-NH2; disulfide 1-7), “inactive”.
Turning to `NS(=O)(=O)c1ccc(C(=O)O)cc1`, in test [1], the compound was classed as inactive.
`CC1CCN(CCCC(=O)c2ccc(F)cc2)CC1`: in test [1], the result was inactive.
For `O=C(c1ccccc1)C(O)c1ccccc1` (stereo not given), in test [1], the compound was classed as inactive.
For `CN1C[C@@H]2C[C@H]1CN2c1cc2c(cc1F)c(=O)c(C(=O)O)cn2C1CC1`, the outcome in test [1] was inactive.
Same read-out and setting: as for `O=C(Cn1ccnc1[N+](=O)[O-])NCCO`, the entry is “inactive”; as for `O=C(O)CCCCC1CCSS1` (stereo not given), “inactive”.
